# According to PubChem BioAssay AID1851 (National Center for Advancing Translational Sciences (NCATS), 2009):
# Screen size: about 16,000 compounds; about 5,100 (32%) were called active. About 25% were inconclusive and are not listed. This is one part of the list. Unmarked numbers belong to inactive results. Calls come from the whole dose curve; as a rule, active = well fitted curve in the direction sought with a large enough effect; inconclusive = small, poorly fitted or top-dose-only effect, or effect the other way; inactive = no such curve, though single readings can be large or run the other way.
# Biological target: Cytochrome P450 3A4 (Homo sapiens) (UniProt P08684)
# Sequence (P08684 whole entry, looked up): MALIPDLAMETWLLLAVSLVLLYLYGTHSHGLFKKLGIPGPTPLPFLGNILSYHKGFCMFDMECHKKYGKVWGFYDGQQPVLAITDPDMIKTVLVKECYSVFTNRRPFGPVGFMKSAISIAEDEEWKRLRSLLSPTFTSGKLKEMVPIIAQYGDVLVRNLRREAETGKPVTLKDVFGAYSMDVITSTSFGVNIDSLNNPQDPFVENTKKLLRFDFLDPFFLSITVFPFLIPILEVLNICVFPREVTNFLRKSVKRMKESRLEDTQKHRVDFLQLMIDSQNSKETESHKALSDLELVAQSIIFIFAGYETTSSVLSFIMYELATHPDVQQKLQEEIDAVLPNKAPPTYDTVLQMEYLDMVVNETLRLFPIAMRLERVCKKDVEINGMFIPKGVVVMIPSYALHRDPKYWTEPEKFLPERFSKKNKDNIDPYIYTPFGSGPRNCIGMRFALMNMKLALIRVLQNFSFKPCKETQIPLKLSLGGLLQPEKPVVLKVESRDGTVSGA
# Test: Cytochrome panel assay with activity outcomes
# Conditions: recombinant CYP, pro-luciferin dealkylation, luminescence, p450-cyp3a4; series mostly up to 57.1 µM; activity, negative = inhibition: at the top concentration
# % is set by controls: 0 for no effect and ±100 for the full control effect.
Compound,"activity, negative = inhibition",AC50
COc1cc(CN2CCCCC2)cc2cc(C(=O)O)c(=O)oc12,-36.8% [at 11.4 µM],–
CCOc1cc2[nH]c(=S)n(CCCC(=O)NCc3ccco3)c(=O)c2cc1OCC,–,3.98 µM (active)
CC1=C[N+](=O)c2ccccc2[N+]1=O,-3.77% [at 11.4 µM],–
O=[N+]([O-])c1ccc2nc(-c3ccccc3)n(OCc3ccc(Cl)cc3)c2c1,1.45%,–
CS(=O)(=O)Nc1cccc(-c2nc(Nc3ccc(F)cc3)c3ccccc3n2)c1,–,6.31 µM (active)
Cc1ccc(S(=O)(=O)N2CCCC(C(=O)NCCCN3CCCCC3C)C2)cc1 (stereo not given),–,14.1 µM (active)
CN(C)CCCN1c2ccccc2Sc2cnccc21,–,1.58 µM (active)
COc1ncc2nc(-c3ccc(F)cc3)c(=O)n(Cc3ccc(F)cc3)c2n1,–,3.16 µM (active)
COC(=O)/C=C\c1cc(O)ccc1O,-17%,–
CN(C)CCCN=c1c2ccccc2n(C)c2[nH]c(=O)n(C)c(=O)c12,2.56% [at 11.4 µM],–
c1ccc2c(CSCc3cccc4ccccc34)cccc2c1,-3.97% [at 11.4 µM],–
O=C(NCC1CCCO1)/C(=C\c1ccco1)NC(=O)c1ccccc1 (stereo not given),-22.7%,–
Cc1cnc(NC(=O)CCCc2nc3ccccc3s2)s1,–,2 µM (active)
Cc1cc(C)c(S(=O)(=O)Nc2cccc(C(F)(F)F)c2)c(C)c1,–,12.6 µM (active)
Cc1cc(C(C)(C)CC(C)(C)C)ccc1OCCOCC[N+](C)(C)Cc1ccccc1,-26% [at 25.6 µM],–
O=C(c1cnccn1)N1CCC2(CCN(Cc3nccs3)CC2)CC1,27.4%,–
C1CNCCOCCNCCN1,-2.84%,–
CN(C)C(=O)c1ccc(-c2nc(Nc3ccncc3)c3ccccc3n2)cc1,–,15.8 µM (active)
Clc1cccc(C=NC=Nc2cccc(Cl)c2)c1,-25.5%,–
O=C1C=C(NCC2CCCO2)C2(CCCCC2)O1 (stereo not given),-10.6%,–
CCCCCCCCCn1cc(C(C)=O)c(=O)[nH]c1=O,-7.53% [at 2.29 µM],–
COCCn1c(=O)c(-c2ccc(OC)cc2)nc2cnc(N3CCOCC3)nc21,-11.4%,–
CN(Cc1ccco1)c1nc(-c2ccc3c(c2)OCO3)nc2ccccc12,–,1.58 µM (active)

Compound,"activity, negative = inhibition",AC50
CCOc1ccc(/C=C2\C(=O)c3ccccc3OC2c2ccccc2)cc1 (stereo not given),17.9%,–
O=S(=O)(c1ccccc1)N1N=C(c2cccs2)CC1c1ccc(Br)cc1 (stereo not given),–,2 µM (active)
Clc1ccccc1CSc1nnc(/C=C/c2ccccc2)o1,-23.3%,–
Cn1c(N)c(N=Nc2ccc(S(N)(=O)=O)cc2)c(=O)n(C)c1=O,-14.9% [at 11.4 µM],–
CC(C)=CCC/C(C)=C/CO/N=C1/C[C@@H](O)[C@@H](O)[C@@H]2[C@@H]3C(=O)N(C(C)(C)C)C(=O)[C@H]3CC[C@@H]12,-26.7% [at 11.4 µM],–
COc1n[nH]c2nncnc12,3.1%,–
O=C(NC(=S)Nc1cccc(Cl)c1N1CCCC1)c1ccc(-c2cccc([N+](=O)[O-])c2)o1,–,4.47 µM (active)
COc1ccc(CC(=O)NC(=S)Nc2ccc(S(=O)(=O)NC(C)(C)C)cc2)cc1,–,6.31 µM (active)
Clc1ccc(-c2nnc(-c3cccc4ccccc34)o2)cc1Cl,-4.35% [at 11.4 µM],–
Cc1cc(C)c(NC(=O)C[C@H](CC(=O)O)c2cccc3ccccc23)c(C(=O)N2CCC3(CCCC3)CC2)c1,–,15.8 µM (active)
S=C(S)NCCCn1ccnc1,–,1.58 µM (active)
O=C(O)c1cccc(OCCO)c1,-12.1% [at 11.4 µM],–
O=C(COc1cccc2ccccc12)N1c2ccccc2CCc2ccccc21,–,7.94 µM (active)
CCNc1ncc2nc(-c3cc(F)cc(F)c3)c(=O)n(CCC#N)c2n1,-5.56%,–
O=C(O)c1ccc(Cc2ccccc2C(=O)O)cc1,-8.32% [at 11.4 µM],–
Cc1ccccc1-c1cncnc1NCc1ccccc1,–,0.316 µM (active)
O=C1Cc2c([nH]c3ccc(Br)cc23)-c2ccccc2N1,–,12.6 µM (active)
Oc1ccccc1CNCc1ccccc1O,-7.01% [at 11.4 µM],–
Nc1nc(SCc2ccccc2[N+](=O)[O-])c2[nH]cnc2n1,–,3.16 µM (active)
O=c1oc(-c2ccco2)nc2c1cnn2-c1ccccc1,-8.28%,–
Cc1nc2nc(SCC(=O)NCc3ccco3)nn2c(C)c1Cc1c(F)cccc1Cl,–,10 µM (active)
CCOc1ccc(/C(O)=C2/C(=O)C(=O)N(CCCn3ccnc3)C2c2cccs2)cc1Cl (stereo not given),–,0.282 µM (active)
